Values without a mark were called inactive. Records with an inconclusive call do not appear. The source made the active and inactive calls. Unless noted, the call rests on the fitted dose curve; in most records, active means well fitted curve in the direction sought with a large enough effect; inconclusive means small, poorly fitted or top-dose-only effect, or another doubt; inactive means no such curve, though single readings can be large; an effect the other way counts as inactive or inconclusive.
Tests used:
[1] = target: Lysosomal acid glucosylceramidase (Homo sapiens) (UniProt P04062); assay: Glucocerebrosidase-p2 (AID 348; in the data active means potency below about 10 µM; further: potency means the concentration at half of the fitted maximal effect); settings: purified GBA, blue fluorogenic substrate, 40 min
Lysosomal acid glucosylceramidase (Homo sapiens), sequence (P04062 whole entry, looked up): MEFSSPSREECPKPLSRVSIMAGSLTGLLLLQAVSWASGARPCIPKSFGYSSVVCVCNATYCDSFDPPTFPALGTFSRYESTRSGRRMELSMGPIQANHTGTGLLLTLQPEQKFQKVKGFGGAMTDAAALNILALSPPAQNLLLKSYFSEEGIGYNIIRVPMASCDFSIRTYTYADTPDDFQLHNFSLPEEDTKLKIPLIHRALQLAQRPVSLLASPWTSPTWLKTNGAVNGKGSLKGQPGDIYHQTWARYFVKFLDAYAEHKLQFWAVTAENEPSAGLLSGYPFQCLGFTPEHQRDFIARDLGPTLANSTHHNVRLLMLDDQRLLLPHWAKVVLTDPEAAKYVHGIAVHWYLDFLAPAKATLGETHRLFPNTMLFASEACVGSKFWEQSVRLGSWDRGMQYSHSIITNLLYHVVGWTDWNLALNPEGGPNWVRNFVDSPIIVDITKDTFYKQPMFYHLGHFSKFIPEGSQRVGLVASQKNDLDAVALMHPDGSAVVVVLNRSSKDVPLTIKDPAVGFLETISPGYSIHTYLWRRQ
Procedure, shortened: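 Compounds titrated from 0.6 nM upwards against 0.2 nM enzyme in pH 5.9 citric acid/KH2PO4, taurocholate, tween-20; blue fluorogenic substrate 80 uM, 40 min room temperature, stopped and read Ex 365/Em 440 for AC50.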

[2] = AP1 Signaling Pathway (AID 357; active means well fitted curve in either direction with a large enough effect, not every such curve was filed as active;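 further: ME-180 reporter cells stimulated with EGF at its EC50 level; on the % scale 0 is the no-effect control and ±100 the full control effect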); settings: ME-180 AP-1-bla reporter, EGF-induced, beta-lactamase ratio, 5 h; at 7.69 µM (top of the series) unless noted
Procedure, shortened: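 A ratiometric CCF4 readout (405 nm excitation; 460 and 530 nm emission) quantified AP-1-driven beta-lactamase in ME-180 cells after 5 h with compound and EC50 EGF; AC50 values were derived for activators and inhibitors.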

[3] = target: Cytochrome P450 1A2 (Homo sapiens) (UniProt P05177); assay: p450-cyp1a2 (AID 410; calls by dose curve; further: potency means the concentration at half of the fitted maximal effect;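 on activity change, negative = inhibition: -100% = full effect of reference inhibitor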); settings: recombinant CYP1A2, luciferin-ME demethylation, luminescence; series mostly up to 57 µM
Cytochrome P450 1A2 (Homo sapiens), sequence (P05177 whole entry, looked up): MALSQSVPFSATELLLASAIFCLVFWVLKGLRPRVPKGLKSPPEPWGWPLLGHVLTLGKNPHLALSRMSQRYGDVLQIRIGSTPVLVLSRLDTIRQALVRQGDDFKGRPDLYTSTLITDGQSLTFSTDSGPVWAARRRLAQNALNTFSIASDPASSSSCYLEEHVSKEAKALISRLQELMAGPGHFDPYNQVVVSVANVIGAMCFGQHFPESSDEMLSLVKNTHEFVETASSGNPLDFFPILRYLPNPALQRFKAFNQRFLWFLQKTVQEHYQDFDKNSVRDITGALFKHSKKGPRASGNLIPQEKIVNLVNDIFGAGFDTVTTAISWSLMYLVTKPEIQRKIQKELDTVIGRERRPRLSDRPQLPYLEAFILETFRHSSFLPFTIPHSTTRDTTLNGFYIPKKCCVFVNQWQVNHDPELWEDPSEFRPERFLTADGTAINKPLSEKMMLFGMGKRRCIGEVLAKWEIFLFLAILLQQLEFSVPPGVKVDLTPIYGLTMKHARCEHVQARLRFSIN
Procedure, shortened: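 Human CYP1A2 (20nM) demethylated Luciferin-ME at its Km (100uM) in 100mM KPO4. After 10 min compound preincubation, NADPH regeneration ran the reaction 60 min at room temperature. Luciferin was read by luminescence, normalized to 57 uM furafylline.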

[4] = Stat Signaling Pathway (AID 446; active means well fitted curve in either direction with a large enough effect, not every such curve was filed as active;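 further: ME-180 cervical cancer cells given 40 pM IL-6 alongside compound; SIE-controlled beta-lactamase reporter measured as 460/530 nm FRET emission ratio; on the % scale 0 is the no-effect control and ±100 the full control effect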); settings: ME-180 SIE beta-lactamase reporter, IL-6 stimulated, 5 h; at 7.69 µM (top of the series) unless noted
Procedure, shortened: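 ME-180 SIE-bla cells; overnight plating; cpd + IL-6 40 pM, 5 h, 37 C; LiveBLAzer 2.5 h RT; 460/530 nm emission ratio. Normalized to 300 pM IL-6 and 125 nM JAK inhibitor controls.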

[5] = target: Glucocorticoid receptor (Homo sapiens) (UniProt P04150); assay: GR-GFP Redistribution (AID 450;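 active means compounds whose dose series gives a full or clear partial fitted curve of increased nuclear translocation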; further: potency means the concentration at half of the fitted maximal effect); settings: U2OS GR-GFP nuclear translocation, laser cytometry, 2 h
Glucocorticoid receptor (Homo sapiens), sequence (P04150 whole entry, looked up, the tested form may be a part): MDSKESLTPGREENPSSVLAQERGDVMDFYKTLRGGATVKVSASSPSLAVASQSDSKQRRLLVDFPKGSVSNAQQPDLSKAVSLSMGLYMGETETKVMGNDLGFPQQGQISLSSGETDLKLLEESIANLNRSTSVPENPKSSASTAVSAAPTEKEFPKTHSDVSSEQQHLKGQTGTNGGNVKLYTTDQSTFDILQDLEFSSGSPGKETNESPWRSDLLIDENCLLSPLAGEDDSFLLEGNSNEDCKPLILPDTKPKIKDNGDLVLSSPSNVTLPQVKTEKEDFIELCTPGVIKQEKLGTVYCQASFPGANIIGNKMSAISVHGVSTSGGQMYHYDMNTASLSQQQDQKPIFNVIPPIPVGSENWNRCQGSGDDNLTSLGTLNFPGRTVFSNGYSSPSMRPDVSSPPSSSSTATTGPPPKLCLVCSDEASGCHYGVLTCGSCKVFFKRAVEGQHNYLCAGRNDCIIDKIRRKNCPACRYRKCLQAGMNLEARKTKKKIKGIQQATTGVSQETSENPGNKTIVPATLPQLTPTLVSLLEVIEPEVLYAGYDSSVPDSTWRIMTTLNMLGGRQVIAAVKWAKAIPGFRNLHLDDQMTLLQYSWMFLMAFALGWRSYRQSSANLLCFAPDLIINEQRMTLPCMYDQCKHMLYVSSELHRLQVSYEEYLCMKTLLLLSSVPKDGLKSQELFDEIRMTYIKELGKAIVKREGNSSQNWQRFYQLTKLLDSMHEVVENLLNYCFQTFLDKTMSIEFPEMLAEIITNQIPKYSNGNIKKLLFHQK

[6] = target: Glucocorticoid receptor (Homo sapiens) (UniProt P04150); assay: GR-EFC Redistribution (AID 451; calls by dose curve; further: potency means the concentration at half of the fitted maximal effect); settings: CHO-K1 GR-EFC translocation, beta-gal luminescence, 2 h
Procedure, shortened: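 CHO-K1 cells stably expressing nuclear-localized β-gal enzyme acceptor and GR fused C-terminally to the enzyme donor fragment; ligand-driven nuclear translocation restores β-gal by complementation. Compounds titrated up to 46 uM final, 2 h at 37 °C; luminescence read.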

[7] = target: Mitogen-activated protein kinase 10 (Mus musculus) (UniProt Q61831); assay: JNK3 AlphaScreen Assay (AID 530; active means well fitted curve in either direction with a large enough effect, not every such curve was filed as active;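 further: kinase came from lysate of stimulated human HepG2 cells; signal reports phosphorylation of biotinylated GST-cJun 1-79 at Ser73 with 10 µM ATP; on the % scale 0 is the no-effect control and ±100 the full control effect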); settings: JNK3 lysate, c-Jun phosphorylation; series mostly up to 57.1 µM
Procedure, shortened: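 JNK3 came from HepG2 lysates pre-activated with IL-1beta and TNF-alpha and phosphorylated biotinylated GST-cJun (1-79) at 10 uM ATP, pH 7.6, room temperature. Compounds were titrated. AlphaScreen signal used anti-phospho-cJun (Ser73) antibody.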

[8] = target: Cytochrome P450 3A4 (Homo sapiens) (UniProt P08684); assay: qHTS Assay for Inhibitors and Substrates of Cytochrome P450 3A4 (AID 884); settings: recombinant CYP3A4, Luciferin-PPXE luminescence; series mostly up to 57.1 µM; further: potency means the concentration at half of the fitted maximal effect; nearly all actives have a fitted effect of over 50% in size
Cytochrome P450 3A4 (Homo sapiens), sequence (P08684 whole entry, looked up): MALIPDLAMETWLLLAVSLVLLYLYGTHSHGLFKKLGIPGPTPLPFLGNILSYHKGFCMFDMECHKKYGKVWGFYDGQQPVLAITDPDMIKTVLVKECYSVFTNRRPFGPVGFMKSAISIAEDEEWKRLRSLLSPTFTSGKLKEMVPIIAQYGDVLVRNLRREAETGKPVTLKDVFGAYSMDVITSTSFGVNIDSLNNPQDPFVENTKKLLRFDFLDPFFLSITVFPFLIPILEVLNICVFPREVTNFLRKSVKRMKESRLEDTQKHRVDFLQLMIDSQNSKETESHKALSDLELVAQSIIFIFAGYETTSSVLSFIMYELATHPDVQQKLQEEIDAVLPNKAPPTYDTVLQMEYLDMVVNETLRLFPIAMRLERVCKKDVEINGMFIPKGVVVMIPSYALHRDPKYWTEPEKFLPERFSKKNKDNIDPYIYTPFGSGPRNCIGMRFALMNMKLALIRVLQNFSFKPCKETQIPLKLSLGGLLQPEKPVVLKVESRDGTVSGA
Procedure, shortened: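 20 nM human CYP3A4 with 25 uM Luciferin-PPXE (at KM) in 200 mM KPO4, preincubated 10 min with compound; NADPH regeneration started a 60 min RT reaction. Luciferin detected by luminescence, normalized to 57 uM ketoconazole as full inhibition.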

[9] = target: Cytochrome P450 3A4 (Homo sapiens) (UniProt P08684); assay: qHTS Assay for Activators of Cytochrome P450 3A4 (AID 885); settings: recombinant CYP3A4, Luciferin-PPXE luminescence, 60 min; series mostly up to 57.1 µM; further: nearly all actives have a fitted effect of over 65% in size
Procedure, shortened: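 20nM CYP3A4 + 25uM Luciferin-PPXE (=KM), 200mM KPO4; cpd 10 min RT; NADPH regen, 60 min RT; stop w/ detection buffer, 20 min; luminescence. Normalized to 57 uM ketoconazole.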

[10] = target: Cytochrome P450 2C19 (Homo sapiens) (UniProt P33261); assay: qHTS Assay for Inhibitors and Substrates of Cytochrome P450 2C19 (AID 899); settings: recombinant CYP2C19, luciferin-H EGE luminescence; series mostly up to 57.1 µM; further: potency means the concentration at half of the fitted maximal effect; nearly all actives have a fitted effect of over 60% in size
Procedure, shortened: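 NADPH-dependent conversion of Luciferin-H EGE (10uM, at KM) by 5nM enzyme in 50mM KPO4, 60 min at 37C following 10 min compound preincubation. Stopped with luciferin detection buffer; luminescence read after 20 min.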

[11] = target: Dual specificity protein kinase CLK4 (Homo sapiens) (UniProt Q9HAZ1); assay: qHTS Assay for Inhibitors of CDC-like Kinase 4 (Kinase-Glo Assay) (AID 1770); settings: recombinant Clk4, Kinase-Glo ATP depletion luminescence; series mostly up to 66.7 µM; further: nearly all actives have a fitted effect of over 65% in size; further: potency means the concentration at half of the fitted maximal effect
Dual specificity protein kinase CLK4 (Homo sapiens), sequence (Q9HAZ1 whole entry, looked up): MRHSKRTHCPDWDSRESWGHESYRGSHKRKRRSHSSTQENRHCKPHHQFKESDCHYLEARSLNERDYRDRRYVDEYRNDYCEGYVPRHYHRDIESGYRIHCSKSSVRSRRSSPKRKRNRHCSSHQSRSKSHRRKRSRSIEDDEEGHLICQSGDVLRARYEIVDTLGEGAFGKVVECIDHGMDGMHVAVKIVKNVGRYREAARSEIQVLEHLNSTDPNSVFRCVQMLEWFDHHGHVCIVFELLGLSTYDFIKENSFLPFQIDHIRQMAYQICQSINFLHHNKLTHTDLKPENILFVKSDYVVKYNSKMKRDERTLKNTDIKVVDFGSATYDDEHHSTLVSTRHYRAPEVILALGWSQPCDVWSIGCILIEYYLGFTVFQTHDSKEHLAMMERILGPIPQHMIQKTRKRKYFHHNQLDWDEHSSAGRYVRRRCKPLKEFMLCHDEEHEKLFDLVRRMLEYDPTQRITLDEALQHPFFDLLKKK
Procedure, shortened: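 25 nM Clk4 with 100 uM RS repeat peptide and 1 uM ATP (final) in Tris pH7.5, 10 mM MgCl2, 4.5 h at room temperature. Remaining ATP measured by Kinase-Glo luciferase luminescence.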

[12] = target: Dual specificity protein kinase CLK4 (Homo sapiens) (UniProt Q9HAZ1); assay: qHTS Assay for Inhibitors of CDC-like Kinase 4 (ADP-Glo Assay) (AID 1771); settings: recombinant CLK4, ADP-Glo luminescence; series mostly up to 80 µM; further: nearly all actives have a fitted effect of over 70% in size; further: potency means the concentration at half of the fitted maximal effect
Procedure, shortened: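 Clk4 (25 nM) was incubated 1 hr at room temperature with 100 uM RS repeat peptide and 1 uM ATP in buffer with 2 mM MgCl2, 0.5 mM EGTA, 2.5 mM DTT. ADP formed was quantified by ADP-Glo luminescence.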

[13] = target: Ubiquitin carboxyl-terminal hydrolase 1 (Homo sapiens) (UniProt O94782); assay: Inhibitors of USP1/UAF1: Pilot qHTS (AID 504865); settings: purified USP1/UAF1, Ub-rhodamine cleavage fluorescence; series mostly up to 54.9 µM;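 further: rhodamine fluorescence freed from ubiquitin-rhodamine substrate followed over time; top concentration of the series differs between compounds; on the % scale 0 is the no-effect control and ±100 the full control effect; nearly all actives have a fitted effect of over 35% in size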
Ubiquitin carboxyl-terminal hydrolase 1 (Homo sapiens), sequence (O94782 whole entry, looked up): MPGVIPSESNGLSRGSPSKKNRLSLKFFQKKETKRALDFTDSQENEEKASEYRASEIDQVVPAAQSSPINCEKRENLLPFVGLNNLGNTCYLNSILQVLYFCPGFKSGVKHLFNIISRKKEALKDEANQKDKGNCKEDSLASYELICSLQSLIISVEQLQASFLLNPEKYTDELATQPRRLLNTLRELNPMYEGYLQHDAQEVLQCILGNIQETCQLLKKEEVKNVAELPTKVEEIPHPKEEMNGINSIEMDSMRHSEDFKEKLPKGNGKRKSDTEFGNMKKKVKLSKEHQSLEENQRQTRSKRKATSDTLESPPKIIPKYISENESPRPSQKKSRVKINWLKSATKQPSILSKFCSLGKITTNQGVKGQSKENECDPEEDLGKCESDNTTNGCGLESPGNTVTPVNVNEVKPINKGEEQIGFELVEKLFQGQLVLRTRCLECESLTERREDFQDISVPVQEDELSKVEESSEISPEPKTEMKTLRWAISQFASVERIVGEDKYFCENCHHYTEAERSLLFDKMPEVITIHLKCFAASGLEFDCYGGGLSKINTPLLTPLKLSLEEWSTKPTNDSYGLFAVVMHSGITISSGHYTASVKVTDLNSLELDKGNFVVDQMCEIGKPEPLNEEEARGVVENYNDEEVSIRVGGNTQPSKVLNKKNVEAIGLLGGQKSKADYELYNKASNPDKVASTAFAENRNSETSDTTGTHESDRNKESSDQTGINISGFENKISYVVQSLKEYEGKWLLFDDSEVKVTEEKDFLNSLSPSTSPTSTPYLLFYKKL
Procedure, shortened: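 USP1/UAF1 complex at 1 nM preincubated 15 min at room temperature with compound, then Ub-Rho substrate added at 150 nM final. Fluorescence (480/540 nm) read kinetically in 50 mM HEPES pH 7.8, 0.5 mM EDTA, 1 mM TCEP, 0.1 mg/ml BSA, 0.01% Tween-20.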

[14] = Primary qHTS for small molecule stabilizers of the endoplasmic reticulum resident proteome: Secreted ER Calcium Modulated Protein (SERCaMP) assay (AID 1508630); settings: SH-SY5Y GLuc-SERCaMP (Gaussia luciferase released on ER calcium loss) secretion, thapsigargin, luminescence; series mostly up to 38.4 µM; further: on the % scale 0 is the no-effect control and ±100 the full control effect
Procedure, shortened: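 GLuc-SERCaMP-expressing SH-SY5Y cells, pretreated 16 h with compound, are challenged with thapsigargin to empty ER calcium stores; after 4 h, coelenterazine is added directly to the medium and luminescence is imaged.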

[15] = NFAT Signaling Pathway (AID 444; active means well fitted curve in either direction with a large enough effect, not every such curve was filed as active); settings: Jurkat NFAT-bla M1, carbachol, beta-lactamase ratio, 5 h; at 7.69 µM (top of the series) unless noted
Procedure, shortened: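 Jurkat cells carrying an NFAT-driven β-lactamase reporter and co-transfected muscarinic M1 receptor were treated with compound plus carbachol (1 uM final, an EC50 level) for 5 h at 37 °C. CCF4 loading followed for 1 h at RT; 460/530 nm ratio gave %activity.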

[16] = target: 3',5'-cyclic-AMP phosphodiesterase 4B (Homo sapiens) (UniProt Q07343); assay: qHTS Assay for Inhibitors of PDE-IV (AID 607; active means well fitted activation curve with a large enough effect in the main read-out, with a control signal flat, not every such curve was filed as active; further: % of control where 0% means no effect); settings: HEK293 ACTOne CNG channel cells, membrane potential fluorescence; series mostly up to 22.9 µM
3',5'-cyclic-AMP phosphodiesterase 4B (Homo sapiens), sequence (Q07343 whole entry, looked up): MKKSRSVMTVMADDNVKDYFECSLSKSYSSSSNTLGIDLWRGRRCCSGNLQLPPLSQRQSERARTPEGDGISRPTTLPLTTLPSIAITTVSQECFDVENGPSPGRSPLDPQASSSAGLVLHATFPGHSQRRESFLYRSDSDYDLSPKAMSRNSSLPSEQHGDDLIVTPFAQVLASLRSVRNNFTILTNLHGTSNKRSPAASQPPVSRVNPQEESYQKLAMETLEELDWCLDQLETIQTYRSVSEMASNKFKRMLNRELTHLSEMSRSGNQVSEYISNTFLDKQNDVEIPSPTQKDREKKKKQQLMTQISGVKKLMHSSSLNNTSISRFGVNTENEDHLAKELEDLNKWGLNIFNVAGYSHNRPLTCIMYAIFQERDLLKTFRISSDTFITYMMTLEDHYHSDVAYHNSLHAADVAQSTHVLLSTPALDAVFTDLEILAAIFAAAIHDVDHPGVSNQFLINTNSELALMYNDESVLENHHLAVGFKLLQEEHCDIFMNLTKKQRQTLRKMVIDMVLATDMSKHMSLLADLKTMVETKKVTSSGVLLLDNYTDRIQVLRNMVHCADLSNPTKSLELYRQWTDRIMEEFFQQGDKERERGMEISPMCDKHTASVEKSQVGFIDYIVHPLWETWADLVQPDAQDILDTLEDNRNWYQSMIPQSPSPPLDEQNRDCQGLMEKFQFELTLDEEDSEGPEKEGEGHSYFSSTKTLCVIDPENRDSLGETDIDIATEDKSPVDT
Procedure, shortened: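 ACTOne HEK293 cells carry a modified cAMP-gated CNG channel and express endogenous PDE4; plated 1000 cells/well, compounds up to 22.9 uM final. Membrane-potential dye fluorescence (ex 535/em 590) was read; parental cells received 10 uM forskolin + 100 uM RO 20-1724.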

[17] = target: Dual specificity protein kinase CLK4 (Homo sapiens) (UniProt Q9HAZ1); assay: qHTS Assay for Inhibitors of CDC-like Kinase 4 (ADP-FP Assay) (AID 1795); settings: Transcreener ADP fluorescence polarization; series mostly up to 50 µM;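 further: recombinant human CLK4 phosphorylating RS repeat peptide at 1 µM ATP; on the % scale 0 is the no-effect control and ±100 the full control effect; nearly all actives have a fitted effect of over 60% in size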
Procedure, shortened: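 Recombinant Clk4 (6.25 nM) phosphorylated 100 uM RS repeat peptide with 1 uM ATP in 25 mM Tris pH 7.5, 10 mM MgCl2, 0.5 mM EGTA, 2.5 mM DTT, 0.01% Triton X-100 for 1 h. ADP was detected by Transcreener ADP2 competitive fluorescence polarization after 30 min at room temperature.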

[18] = target: Cytochrome P450 2D6 (Homo sapiens) (UniProt P10635); assay: qHTS Assay for Inhibitors and Substrates of Cytochrome P450 2D6 (AID 891); settings: recombinant CYP2D6, luciferin-ME EGE luminescence; series mostly up to 57.1 µM; further: potency means the concentration at half of the fitted maximal effect; nearly all actives have a fitted effect of over 60% in size
Procedure, shortened: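 Human CYP2D6 (5 nM) with 30 uM Luciferin-ME EGE (at Km) in 100 mM KPO4, compound preincubated 10 min, then NADPH regeneration system for 60 min at room temperature. Luciferin read by luminescence; normalized to 1.43 uM quinidine.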

[19] = target: Cytochrome P450 2C9 (Homo sapiens) (UniProt P11712); assay: qHTS Assay for Inhibitors and Substrates of Cytochrome P450 2C9 (AID 883); settings: recombinant CYP2C9, luciferin-H luminescence, 60 min; series mostly up to 57.1 µM; further: on the % scale 0 is the no-effect control and ±100 the full control effect; nearly all actives have a fitted effect of over 60% in size
Cytochrome P450 2C9 (Homo sapiens), sequence (P11712 whole entry, looked up): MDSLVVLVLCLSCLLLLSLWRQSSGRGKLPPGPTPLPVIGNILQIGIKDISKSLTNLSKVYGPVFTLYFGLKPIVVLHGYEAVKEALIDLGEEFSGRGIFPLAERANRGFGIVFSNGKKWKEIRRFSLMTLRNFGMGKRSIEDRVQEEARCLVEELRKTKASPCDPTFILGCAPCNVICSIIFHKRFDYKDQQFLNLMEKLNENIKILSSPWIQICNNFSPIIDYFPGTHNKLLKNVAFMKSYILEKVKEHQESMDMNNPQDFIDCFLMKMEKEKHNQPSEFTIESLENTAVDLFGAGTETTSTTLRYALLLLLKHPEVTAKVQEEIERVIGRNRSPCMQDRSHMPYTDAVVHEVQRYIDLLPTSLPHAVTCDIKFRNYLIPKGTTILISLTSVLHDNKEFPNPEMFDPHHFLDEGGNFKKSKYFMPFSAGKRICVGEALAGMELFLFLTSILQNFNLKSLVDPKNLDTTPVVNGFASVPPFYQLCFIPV
Procedure, shortened: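 A luminogenic readout tracked human CYP2C9 (10nM) converting deoxyluciferin (100uM, at KM) in 25mM KPO4 during 60 min at 37C with regenerated NADPH. Values normalized to 57uM sulphaphenazole as complete inhibition.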

Structure (SMILES)	Potency [1] [µM]	activity change, negative = inhibition [2] [%]	Potency [3]	activity, negative = inhibition [4] [%]	Potency [5] [µM]	Potency [6] [µM]	Potency [7]	Potency [8]	Potency [9]	Potency [10]	Potency [11]	Potency [12]	Potency [13]	outcome [14]	activity change, negative = inhibition [15] [%]	Potency [16]	Potency [17]	Potency [18]	activity change, negative = inhibition [19]
FC(F)(F)c1ccccc1-c1ccc2ncnc(NC3CC3)c2c1	> 11.4	10	0.316 µM (active)	-18.8	> 46	> 46	inactive	1.58 µM (active)	inactive	2 µM (active)	25.1 µM (active)	25.1 µM (active)	inactive	inactive					
CC(=O)NCCNc1ncnc2ccc(-c3ccccc3Cl)cc12	> 11.4			-1.74	> 46	> 46	inactive		inactive		15.8 µM (active)	15.8 µM (active)	inactive	inactive	-0.746				
CCNc1ncc2nc(C)c(=O)n(C[C@H]3CCCO3)c2n1	> 11.4	3.27	3.98 µM (active)	-8.96	> 9.22	> 46	inactive				inactive		inactive	inactive	-7.96	inactive	inactive		
COc1ccc2[nH]cc(CCNc3ccnc(-c4cccnc4)n3)c2c1	> 11.4		0.251 µM (active)	-3.13	> 46	> 46	inactive	1.26 µM (active)	inactive		12.6 µM (active)	14.1 µM (active)	inactive	inactive	11.3	inactive		1.26 µM (active)	
CN(C)C(=O)c1ccc(-c2cc(NCc3cccs3)ncn2)cc1	> 11.4	-17.2		5.59	> 46	> 46	inactive				20 µM (active)	22.4 µM (active)	inactive	inactive	3.58				
Cc1cnc(CNc2ncncc2-c2ccoc2)cn1	> 11.4	0.489	12.6 µM (active)	3.39	> 46	> 46	inactive	2 µM (active)	inactive		inactive	inactive	inactive	inactive		inactive			
c1cncc(-c2nc(-n3ccnc3)c3ccccc3n2)c1	> 11.4	14.5		-3.82	> 46	> 46	inactive				11.2 µM (active)	11.2 µM (active)	inactive	inactive	8.3	inactive			
Cc1cnc(CNc2ncnc3ccc(-c4cccc(NS(C)(=O)=O)c4)cc23)cn1	> 11.4	-5.16	3.98 µM (active)	-9.12	> 46	> 46			inactive		25.1 µM (active)	15.8 µM (active)	inactive	inactive		inactive			32.5% [at 2.29 µM]
COc1ccc2[nH]cc(CCNc3ccnc(-c4ccccc4Cl)n3)c2c1		-9.46	0.398 µM (active)	-20.6		> 46		2 µM (active)	inactive		22.4 µM (active)	22.4 µM (active)	inactive	inactive	5.21	inactive			
COc1ccc(-n2c(=O)c(-c3ccc(F)cc3)nc3cncnc32)cc1	> 11.4	7.36	inactive	6.09	> 9.22	> 46	inactive				inactive		inactive	inactive	-20	inactive	inactive		
COc1ccccc1CNc1nc(-c2ccccc2OC)nc2ccccc12	> 11.4	6.17		-10.4	> 46	> 46	inactive				inactive	inactive		inactive	-24.7				
N#CCCn1c(=O)c(-c2ccccc2)nc2cnc(N3CCOCC3)nc21	> 11.4	20.5	10 µM (active)		> 9.22	> 46	inactive				inactive	inactive	inactive	inactive		inactive			
CN1CCN(c2ccnc(-c3cccnc3)n2)CC1	> 11.4	-0.185		12.4	> 46	> 46	inactive				25.1 µM (active)	15.8 µM (active)	inactive	inactive	0.489	inactive			
CS(=O)(=O)Nc1cccc(-c2nc(-n3ccnc3)c3ccccc3n2)c1	> 11.4	-3.92		-7.2	> 46	> 46	inactive				15.8 µM (active)	20 µM (active)	inactive	inactive	4.67				

Source: PubChem BioAssay (NCATS)
